GPR151 activ: activates the human receptor GPR151 | PathHunter beta-arrestin GPR151 cells, luminescence | activation, % at 11.2 µM | 650,000 tested, 1% active | AID 1508602; in the data active means activation above about 4.9%;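 further: 0% = median of compound wells and 100% = cells with positive control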
FBW7 act: activators of human E3 ligase FBW7 | Q969H0 | AlphaScreen FBW7–phospho-cyclin E peptide binding, activator screen | normalized activity (activation), % at 26.1 µM | 650,000 tested, 0.13% active | AID 1259310; in the data active means normalized activity above about 1.9%;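 further: purified mutant Fbw7 with reduced substrate affinity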
Target sequence (Q969H0 whole entry, looked up): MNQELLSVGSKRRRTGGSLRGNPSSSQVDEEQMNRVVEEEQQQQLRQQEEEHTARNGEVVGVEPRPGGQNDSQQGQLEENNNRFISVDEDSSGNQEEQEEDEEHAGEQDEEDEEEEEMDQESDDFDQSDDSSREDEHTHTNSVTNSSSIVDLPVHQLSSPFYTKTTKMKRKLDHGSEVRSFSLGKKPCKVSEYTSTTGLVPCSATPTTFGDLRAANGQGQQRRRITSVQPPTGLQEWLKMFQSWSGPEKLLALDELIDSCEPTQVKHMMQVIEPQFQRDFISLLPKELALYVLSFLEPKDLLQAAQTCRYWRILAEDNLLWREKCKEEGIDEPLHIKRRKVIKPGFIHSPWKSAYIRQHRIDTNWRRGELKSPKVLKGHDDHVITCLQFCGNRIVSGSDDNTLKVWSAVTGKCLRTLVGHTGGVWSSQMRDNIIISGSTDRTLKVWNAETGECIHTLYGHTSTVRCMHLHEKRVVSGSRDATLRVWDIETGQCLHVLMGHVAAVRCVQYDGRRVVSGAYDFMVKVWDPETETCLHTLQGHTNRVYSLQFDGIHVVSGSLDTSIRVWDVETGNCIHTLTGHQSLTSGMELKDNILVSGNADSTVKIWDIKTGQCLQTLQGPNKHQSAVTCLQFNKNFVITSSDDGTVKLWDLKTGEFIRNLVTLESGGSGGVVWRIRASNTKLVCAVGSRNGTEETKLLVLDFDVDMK
TEAD-YAP inh: TEAD-YAP interaction inhibition; HEK-TIYL cells, TEAD-Gal4/YAP UAS-luciferase luminescence; inhibition, % at 9.12 µM; 640,000 tested, 1.4% active; AID 1259422; in the data active means inhibition above about 32%;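 further: 0% = median of test compound wells and 100% = reference inhibitor wells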
MITF inh: inhibitors of human MITF. O75030. AlphaScreen MITF homodimerization, bead proximity signal. inhibition, % at 2.6 µM. 650,000 tested, 0.91% active; in the data active means inhibition above about 50%;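 further: 0% = vehicle wells with protein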
MITF inh conf: human MITF inhibition, confirmation | shares compounds with MITF inh | AlphaScreen MITF homodimerization, biotin/His-MITF beads | inhibition, % at 2.6 µM | 4,700 tested, 16% active;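 active means inhibition above a cutoff derived from the DMSO control wells, cut at about 28% in these data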;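 further: 0% = MITF dimer wells with DMSO only; inhibitors lower the bead chemiluminescence by keeping MITF from dimerizing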
AlphaScreen intf2: AlphaScreen optical interference, counter-screen; shares compounds with MITF inh; LysRS AlphaScreen counterscreen, signal interference, triplicate; inhibition, % at 2.6 µM; 4,700 tested, 7.6% active;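 active means inhibition above a cutoff derived from the DMSO control wells, cut at about 30% in these data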
GPR151 confirm: human GPR151 activation, confirmation screen; AID 1508609; shares compounds with GPR151 activ; GPR151 PathHunter beta-arrestin cells, luminescence, 90 min; % of EA-reagent control over plate median; activation, % at 11.2 µM; 6,700 tested, under 10 active;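 active means mean percent activation across replicates above the confirmation screen cutoff of 4.91%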
GPR119 counter: activates human GPR119 in a GPR151 counter-screen | shares compounds with GPR151 activ | GPR119 PathHunter beta-arrestin cells, luminescence, 90 min; 0 = compound-well median, 100 = enzyme-acceptor control | activation, % at 11.2 µM | 6,700 tested, 0.3% active | AID 1508611;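 active means mean percent activation in the counterscreen above 29.09%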;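 further: counterscreen on off-target GPR119 to flag nonselective hits from the GPR151 activator screen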
An asterisk follows results filed as active. Only some compounds are listed: those with a hit (about 3.5% of all), similar ones and a draw of the others.

Results for CCN1CCN(Cc2cc(Br)cc(OC)c2O)CC1 ?
GPR151 activ: 6.6*; FBW7 act: 0; TEAD-YAP inh: -2; MITF inh: 31; GPR151 confirm: 0; GPR119 counter: -1

Results for CC(C)CN1CCN(Cc2cc(F)ccc2F)CC1CCO (configuration not stated) ?
GPR151 activ: 1; FBW7 act: 0; TEAD-YAP inh: -6; MITF inh: 5

Results for O=C(COc1ccc(Cl)cc1)N1CCN(Cc2nnnn2-c2ccc(F)c(F)c2)CC1 ?
GPR151 activ: 1; FBW7 act: 1; TEAD-YAP inh: 21; MITF inh: 18

Results for COc1ccc(CCN(C)Cc2cc(OC)c(OC)cc2[N+](=O)[O-])cc1OC ?
GPR151 activ: 8.4*; FBW7 act: 0; TEAD-YAP inh: 13; MITF inh: -14; GPR151 confirm: 0; GPR119 counter: 1

How did CCCCN1C(=O)C(=O)N(CC(=O)Nc2ccc(C#N)c(Cl)c2)C1=O do in these assays?
GPR151 activ: 0; FBW7 act: 0; TEAD-YAP inh: 8; MITF inh: 1

What do the screens show for `CCOc1ccc(CN(CCc2ccc3c(c2)OCO3)Cc2ccccc2)cc1`?
GPR151 activ: 2; FBW7 act: 0; TEAD-YAP inh: -4; MITF inh: 15

What do the screens show for `CCSc1nnc(CCNC2CCCC2)n1C`?
GPR151 activ: 0; FBW7 act: 0; TEAD-YAP inh: 9; MITF inh: 3

How did COC(=O)c1ccc(N2C(=O)NC(=O)/C(=C\c3ccccc3OCC(=O)O)C2=O)cc1 do in these assays?
GPR151 activ: -1; FBW7 act: 0; TEAD-YAP inh: 7; MITF inh: 5

What do the screens show for `CCN1CCN(Cc2ccccc2OC)CC1`?
GPR151 activ: 0; FBW7 act: 0; TEAD-YAP inh: -3; MITF inh: -67

What do the screens show for `COc1ccccc1CN1CCN(Cc2ccc(F)cc2)CC1`?
GPR151 activ: -1; FBW7 act: 0; TEAD-YAP inh: -5; MITF inh: 81*; MITF inh conf: 6; AlphaScreen intf2: 18

How did Cc1nc(SCc2ccccc2)[nH]c(=O)c1CC(=O)N1CCN(Cc2ccccc2)CC1 do in these assays?
GPR151 activ: 6.2*; FBW7 act: 0; TEAD-YAP inh: -1; MITF inh: 6; GPR151 confirm: 0; GPR119 counter: -7

What do the screens show for `Cc1nn(Cc2ccccc2Cl)c(C)c1C=O`?
GPR151 activ: 4; FBW7 act: 0; TEAD-YAP inh: -5; MITF inh: 1

Results for OC1/C(=C/c2cccc(OCc3ccccc3)c2)N2CCC1CC2 (configuration not stated) ?
GPR151 activ: 5.9*; FBW7 act: 0; TEAD-YAP inh: -37; MITF inh: 5; GPR151 confirm: 0; GPR119 counter: 4

What do the screens show for `Fc1ccc(CN2CCN(c3ccc(F)cc3)CC2)cc1`?
GPR151 activ: -2; FBW7 act: 1; TEAD-YAP inh: 7; MITF inh: 16

How did CN1C2CCC1CC(OC(=O)CNCc1cccs1)C2 (configuration not stated) do in these assays?
GPR151 activ: 7.3*; FBW7 act: 0; TEAD-YAP inh: 0; MITF inh: 52*; MITF inh conf: 7; AlphaScreen intf2: 14; GPR151 confirm: 0; GPR119 counter: 5

Results for N#Cc1ccc(NC(=O)CSc2n[nH]c(-c3cccs3)n2)cc1Cl ?
GPR151 activ: 11*; FBW7 act: 0; TEAD-YAP inh: -3; MITF inh: -2; GPR151 confirm: 0; GPR119 counter: 13

Results for C=CCN(CC#CCOc1ccccc1OC)CC=C ?
GPR151 activ: 11*; FBW7 act: 0; TEAD-YAP inh: -11; MITF inh: 60*; MITF inh conf: 7; AlphaScreen intf2: 12; GPR151 confirm: 0; GPR119 counter: -4

How did CN1CCN(Cc2cccc([N+](=O)[O-])c2)CC1 do in these assays?
GPR151 activ: 0; FBW7 act: 0; TEAD-YAP inh: 3; MITF inh: 2

What do the screens show for `CN1C2CCC1CC(OC(=O)C(c1ccccc1)c1ccccc1)C2` (configuration not stated)?
GPR151 activ: 5.1*; FBW7 act: 1; TEAD-YAP inh: -6; MITF inh: 22; GPR151 confirm: 1; GPR119 counter: 1

How did CCc1ccc(CN2CCN(Cc3ccccc3Cl)CC2)cc1 do in these assays?
GPR151 activ: 0; FBW7 act: 0; TEAD-YAP inh: -3; MITF inh: 68*; MITF inh conf: 5; AlphaScreen intf2: 18

Results for CCc1ccc(CN2CCN(Cc3cccc(C)c3)CC2)cc1 ?
GPR151 activ: 0; FBW7 act: 0; TEAD-YAP inh: -8; MITF inh: 39

What do the screens show for `COc1cccc(-n2c(/C=C/c3ccc([N+](=O)[O-])cc3)nc3ccccc3c2=O)c1`?
GPR151 activ: 2; FBW7 act: 0; TEAD-YAP inh: -5; MITF inh: -8

What do the screens show for `Clc1cccc(CN2CCN(Cc3cccc(Br)c3)CC2)c1`?
GPR151 activ: 0; FBW7 act: 0; TEAD-YAP inh: 10; MITF inh: 50

Results for COc1cc(/C=C2\C(=O)NC(=O)N(C)C2=O)cc(Br)c1O ?
GPR151 activ: 0; FBW7 act: 0; TEAD-YAP inh: 3; MITF inh: 11

Results for CCN1CCN(Cc2ccccc2Br)CC1 ?
GPR151 activ: -1; FBW7 act: 0; TEAD-YAP inh: 2; MITF inh: -6

What do the screens show for `O=c1c(-c2ccccc2)coc2c(CN3CCCCC3)c(O)ccc12`?
GPR151 activ: 5.1*; FBW7 act: 0; TEAD-YAP inh: 8; MITF inh: 3; GPR151 confirm: -1; GPR119 counter: -8

Results for C[C@H]1CC[C@@H]2[C@@H](C)[C@H]3[C@H](C[C@H]4[C@@H]5CC[C@H]6C[C@@H](O)CC[C@]6(C)[C@H]5CC[C@]34C)N2C1 ?
GPR151 activ: 3; FBW7 act: 0; TEAD-YAP inh: 5; MITF inh: -1

Results for CC[n+]1c(/C=C/C=C2\N(C)c3ccccc3C2(C)C)n(-c2ccccc2)c2cc(Cl)ccc21 ?
GPR151 activ: 8.3*; FBW7 act: 0; TEAD-YAP inh: 90*; MITF inh: -24; GPR151 confirm: 3; GPR119 counter: 20

Results for CCCC[N+]12CCC(CC1)C(C(=O)c1cccs1)C2 (configuration not stated) ?
GPR151 activ: 5.8*; FBW7 act: 0; TEAD-YAP inh: -8; MITF inh: 24; GPR151 confirm: 1; GPR119 counter: -3
